# Laboratory results published in PubChem BioAssay.
# The source made the active and inactive calls.
# Legend:
# [1] = E. coli DRC41 culture turbidity changes, primary screen, E. coli filamentation inducer project, strain DRC41, OD650, 48 h (AID 1152);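 note: E. coli MC1000 strain DRC41 lacking acrAB efflux pump and sulA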; settings: E. coli DRC41 (acrAB sulA), higher = more signal, called active from +8 up or from −8 down
# [2] = small-molecule binders of probe aLefty1, primary screen, biochemical, small-molecule microarray, 635/667 nm fluorescence (AID 1153); settings: higher = more signal;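 note: score merges spot fluorescence with signal-to-noise ratio from the scanned slide images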
# [3] = PSAC antagonists in infected red cells, primary screen, cell-based, P. falciparum Indochina, OD700, 1 h (AID 1154); settings: P. falciparum Indochina infected RBC osmotic lysis, higher = more signal, called active from +8 up or from −8 down
# [4] = PSAC antagonists in infected red cells, primary screen, cell-based, P. falciparum Indochina, OD700, 2 h (AID 1155);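 note: lysis reports solute entry through the parasite surface anion channel PSAC; channel blockers reduce lysis of infected cells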; settings: P. falciparum Indochina infected erythrocytes, osmotic lysis OD700; higher = more signal, called active from +8 up or from −8 down
# [5] = osmotic lysis modulators in infected erythrocytes, primary screen, PSAC antagonist project, cell-based, P. falciparum Indochina, OD700, 3 h (AID 1156); settings: higher = more signal, called active from +8 up or from −8 down
# [6] = PSAC antagonists in infected red cells, primary screen, cell-based, P. falciparum Indochina, OD700, 18 h (AID 1157); settings: P. falciparum Indochina infected erythrocytes, osmotic lysis OD700, 18 h; higher = more signal, called active from +8 up or from −8 down
# [7] = modulators of S6 phosphorylation in cells, primary screen, cell-based, A549, cytoblot, luminescence, serum-stimulated (AID 1158); settings: A549 phospho-S6 cytoblot, 5 h, higher = more signal;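 note: serum-stimulated A549 lung adenocarcinoma cells; signal is phosphorylated S6 detected by cytoblot immunostaining with HRP secondary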
# [8] = biological target: NADPH oxidase 2 (Homo sapiens) (UniProt P04839); assay: NOX2-dependent H2O2 signal modulators, primary screen, NOX inhibitor project, cell-based, HEK293-NOX2, PMA-stimulated, Amplex Red fluorescence (AID 1159); settings: 45 min, higher = more signal, called active from +8 up or from −8 down; note: test concentration not given here
# Chain of NADPH oxidase 2 (Homo sapiens) (P04839 whole entry, looked up): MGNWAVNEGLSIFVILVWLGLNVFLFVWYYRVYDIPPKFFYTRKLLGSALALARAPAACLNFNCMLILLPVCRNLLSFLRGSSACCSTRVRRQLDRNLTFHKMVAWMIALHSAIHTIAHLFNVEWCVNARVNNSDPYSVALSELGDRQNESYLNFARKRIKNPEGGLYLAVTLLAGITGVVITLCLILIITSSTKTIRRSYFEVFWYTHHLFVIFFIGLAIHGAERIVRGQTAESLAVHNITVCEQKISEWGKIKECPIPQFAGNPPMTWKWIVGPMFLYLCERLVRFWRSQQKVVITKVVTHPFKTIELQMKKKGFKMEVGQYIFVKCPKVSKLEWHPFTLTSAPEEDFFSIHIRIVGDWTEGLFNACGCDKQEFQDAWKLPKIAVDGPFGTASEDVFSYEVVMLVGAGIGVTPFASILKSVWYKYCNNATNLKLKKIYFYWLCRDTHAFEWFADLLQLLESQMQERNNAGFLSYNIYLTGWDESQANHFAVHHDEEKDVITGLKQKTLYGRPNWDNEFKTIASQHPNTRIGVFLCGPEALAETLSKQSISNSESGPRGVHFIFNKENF
# [9] = biological target: NADPH oxidase 4 (Homo sapiens) (UniProt Q9NPH5); assay: NOX4-dependent H2O2 signal modulators, primary screen, NOX inhibitor project, cell-based, HEK293-NOX4, tetracycline-induced, Amplex Red fluorescence (AID 1160); settings: 45 min, higher = more signal, called active from +8 up or from −8 down
# Chain of NADPH oxidase 4 (Homo sapiens) (Q9NPH5 whole entry, looked up): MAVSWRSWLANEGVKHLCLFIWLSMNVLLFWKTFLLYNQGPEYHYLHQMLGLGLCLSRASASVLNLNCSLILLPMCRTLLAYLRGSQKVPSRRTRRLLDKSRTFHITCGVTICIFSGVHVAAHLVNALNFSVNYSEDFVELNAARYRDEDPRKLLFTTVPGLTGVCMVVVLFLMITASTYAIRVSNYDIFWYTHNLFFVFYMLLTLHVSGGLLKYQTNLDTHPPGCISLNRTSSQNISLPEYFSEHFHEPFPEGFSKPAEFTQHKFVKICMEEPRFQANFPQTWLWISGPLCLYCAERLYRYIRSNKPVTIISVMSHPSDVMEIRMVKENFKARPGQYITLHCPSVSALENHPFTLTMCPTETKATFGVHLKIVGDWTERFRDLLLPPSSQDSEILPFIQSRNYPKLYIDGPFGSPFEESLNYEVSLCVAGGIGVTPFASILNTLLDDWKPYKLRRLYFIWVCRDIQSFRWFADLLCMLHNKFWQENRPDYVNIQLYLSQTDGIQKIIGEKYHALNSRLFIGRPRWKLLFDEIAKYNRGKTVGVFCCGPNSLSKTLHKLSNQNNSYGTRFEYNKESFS
# [10] = biological target: NADPH oxidase 5 (Homo sapiens) (UniProt Q96PH1); assay: NOX5-dependent H2O2 signal modulators, primary screen, NOX inhibitor project, cell-based, HEK293-NOX5, Amplex Red fluorescence (AID 1161); settings: HEK293-NOX5, ionomycin, 45 min, higher = more signal
# Chain of NADPH oxidase 5 (Homo sapiens) (Q96PH1 whole entry, looked up): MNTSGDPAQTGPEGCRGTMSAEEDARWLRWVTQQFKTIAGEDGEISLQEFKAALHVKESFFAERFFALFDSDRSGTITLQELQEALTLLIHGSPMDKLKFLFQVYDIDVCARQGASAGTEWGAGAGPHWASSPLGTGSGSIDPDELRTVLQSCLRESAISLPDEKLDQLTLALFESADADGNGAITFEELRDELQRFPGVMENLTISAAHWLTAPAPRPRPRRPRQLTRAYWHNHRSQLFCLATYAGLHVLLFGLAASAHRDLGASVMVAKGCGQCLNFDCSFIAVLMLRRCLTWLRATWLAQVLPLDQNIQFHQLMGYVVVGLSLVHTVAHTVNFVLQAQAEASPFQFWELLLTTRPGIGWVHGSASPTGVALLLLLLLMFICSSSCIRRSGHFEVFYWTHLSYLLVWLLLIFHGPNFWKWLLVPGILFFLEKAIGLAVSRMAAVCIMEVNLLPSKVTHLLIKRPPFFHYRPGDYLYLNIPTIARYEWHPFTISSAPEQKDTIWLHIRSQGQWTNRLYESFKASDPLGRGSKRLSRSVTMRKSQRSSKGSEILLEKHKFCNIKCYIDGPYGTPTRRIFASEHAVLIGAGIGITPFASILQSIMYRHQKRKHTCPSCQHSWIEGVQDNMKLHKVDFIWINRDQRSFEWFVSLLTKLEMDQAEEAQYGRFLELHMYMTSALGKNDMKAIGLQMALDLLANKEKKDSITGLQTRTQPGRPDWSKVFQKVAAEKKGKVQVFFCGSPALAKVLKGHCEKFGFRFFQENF
# [11] = A549 cell viability effects, profiling panel, calcein-AM fluorescence, 48 h, basal (AID 1162); settings: higher = more signal; note: test concentration not given here
# [12] = adipocyte viability effects, profiling panel, cell-based, 3T3-L1 adipocytes, calcein-AM fluorescence, 48 h, basal (AID 1163); settings: 3T3-L1 adipocytes viability, higher = more signal; note: test concentration not given here
# [13] = HepG2 cell viability effects, profiling panel, calcein-AM fluorescence, 48 h, basal (AID 1164); settings: higher = more signal; note: test concentration not given here
# [14] = MM1S cell viability effects, profiling panel, calcein-AM fluorescence, 48 h, basal (AID 1165); settings: higher = more signal;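 note: viability of MM1S multiple myeloma cells under basal unstimulated conditions; test concentration not given here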
# [15] = basal RPMI8226 viability, no added stimulus, profiling panel, cell-based, calcein-AM fluorescence, 48 h, PK04 Diversity Set (AID 1166); settings: RPMI8226 myeloma viability, higher = more signal;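 note: cells grown under basal conditions without added stimulus; test concentration not given here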
# [16] = basal HepG2 mitochondrial membrane potential changes, profiling panel, cell-based, JC-1 fluorescence, 24 h, 100 nL compound (AID 1167); settings: higher = more signal; note: test concentration not given here
# [17] = basal 3T3-L1 adipocyte mitochondrial potential changes, profiling panel, cell-based, JC-1 fluorescence, 3T3-L1 adipocytes, 24 h, 100 nL compound (AID 1168); settings: JC-1 mitochondrial fluorescence, higher = more signal, called active from +8 up or from −8 down; note: test concentration not given here
# [18] = basal RPMI8226 mitochondrial membrane potential changes, profiling panel, cell-based, JC-1 fluorescence, 24 h, 100 nL compound (AID 1169); settings: RPMI8226 myeloma, JC-1 mitochondrial potential fluorescence, higher = more signal; note: test concentration not given here
# [19] = basal MM1S mitochondrial membrane potential changes, profiling panel, cell-based, JC-1 fluorescence, 24 h, 100 nL compound (AID 1170); settings: higher = more signal; note: test concentration not given here
# [20] = A549 lung cancer cell viability effects, profiling panel, resazurin fluorescence, 24 h, PK04 Diversity Set (AID 1171); settings: higher = more signal, called active from +8 up or from −8 down; note: test concentration not given here
Structure (SMILES),z-score [1],composite z-score [2],z-score [3],z-score [4],z-score [5],z-score [6],z-score [7],z-score [8],z-score [9],z-score [10],z-score [11],z-score [12],z-score [13],z-score [14],z-score [15],z-score [16],z-score [17],z-score [18],z-score [19],z-score [20]
CCCC[C@@H]1C[C@H]1[C@@H](NC(=O)c1cccs1)c1ccc(-c2ccccc2)cc1,-1.89 (inactive),0.142,2.41 (inactive),0.856 (inactive),-0.398 (inactive),0.668 (inactive),-0.993,-0.939 (inactive),-0.827 (inactive),0.936,-0.997,-0.537,-0.0352,-0.802,-0.38,0.565,-1.56 (inactive),-0.233,-0.815,1.71 (inactive)
O=C1NC(=O)C2C1C=CC(C(O)c1cc(C(F)(F)F)cc(C(F)(F)F)c1)N2Nc1ccccn1 (stereo not given),-1.87 (inactive),0.127,0.499 (inactive),0.701 (inactive),-0.0477 (inactive),0.827 (inactive),-0.822,-1.17 (inactive),-1.72 (inactive),-2.4,-1.02,-0.485,-0.165,0.34,-0.559,-0.326,-0.169 (inactive),0.372,-0.204,-0.568 (inactive)
COC(=O)[C@H](Cc1ccccc1)N1CC2=C[C@@H](C3CC3)n3c(=O)n(C)c(=O)n3[C@H]2[C@@H]1[C@@H](O)Cc1ccccc1,-1.32 (inactive),0.355,11.5 (active),2.35 (inactive),0.645 (inactive),1.58 (inactive),0.144,-0.813 (inactive),-0.218 (inactive),-1.71,1.97,-0.375,0.888,0.378,-0.473,1.49,-1.06 (inactive),0.223,-0.804,0.138 (inactive)
COc1ccc(CCNC(=O)[C@@]2(C)c3ccccc3C(=O)N(C(C)C)[C@H]2c2ccc(CO)cc2)cc1,0.312 (inactive),-0.28,1.66 (inactive),0.133 (inactive),0.386 (inactive),-0.0145 (inactive),-0.441,-1.12 (inactive),-0.479 (inactive),-0.224,0.133,-0.103,0.779,-1.35,-0.974,2.6,0.169 (inactive),-0.0396,-0.03,-0.0933 (inactive)
C=CCC(OC(C)=O)[C@@H]1[C@@H](N(Cc2cccc3ccccc23)C(=O)c2ccc(-c3ccccc3)cc2)c2cc(OCCCO)ccc2N1C(=O)c1ccc2ccccc2c1 (stereo not given in full),-0.495 (inactive),0.0153,0.135 (inactive),0.396 (inactive),-0.182 (inactive),0.0644 (inactive),0.174,-0.608 (inactive),0.624 (inactive),-0.535,-0.525,-0.526,-0.62,0.279,-0.494,1.62,-0.693 (inactive),-0.011,-0.000791,1.09 (inactive)
CC[C@@H]1C=C(C(=O)O)[C@H](c2ccc(Br)cc2)N1S(=O)(=O)c1ccc(C)cc1,-0.467 (inactive),-0.0989,0.471 (inactive),1.06 (inactive),-0.187 (inactive),0.658 (inactive),-0.283,0.451 (inactive),-0.117 (inactive),0.379,-0.646,-0.506,-0.586,-0.314,-1.13,-0.131,-0.258 (inactive),-0.0108,-0.82,-0.472 (inactive)
COc1cc2c(cc1OC)CN(C(=O)[C@@H]1[C@H]3C(=O)O[C@H](c4ccccc4)[C@H](c4ccccc4)N3[C@H](c3ccccc3OCCO)[C@@]13C(=O)Nc1ccc(C#CCCO)cc13)CC2,0.761 (inactive),0.751,2.28 (inactive),1.05 (inactive),0.85 (inactive),0.565 (inactive),0.212,1.29 (inactive),1.15 (inactive),0.301,1.26,0.784,0.665,-0.777,-0.803,0.453,1.2 (inactive),-1.21,-0.107,1.28 (inactive)
C=CC(=C)[C@H]1Oc2ccccc2S(=O)(=O)N2CCC[C@@H]12,-0.829 (inactive),0.131,4.63 (inactive),0.751 (inactive),-0.309 (inactive),0.01 (inactive),0.0928,-0.0944 (inactive),-1.04 (inactive),-1.38,0.159,0.0997,-1.23,-0.391,-1.64,-0.708,-0.0333 (inactive),-0.295,0.941,0.0255 (inactive)
COc1ccc(/C=C/C=O)cc1,0.0676 (inactive),0.11,-0.0134 (inactive),-0.113 (inactive),0.392 (inactive),0.0327 (inactive),-0.416,-0.721 (inactive),-0.379 (inactive),0.589,0.637,-0.243,0.0562,0.418,-1.22,0.555,0.754 (inactive),-0.464,-0.0737,-0.925 (inactive)
C=CCOC(=O)[C@@H]1[C@H]2C(=O)O[C@H](c3ccccc3)[C@H](c3ccccc3)N2[C@H](c2ccc(OCCOC(=O)[C@H]3C[C@H]4C(=O)N5CCC[C@H]5C(=O)N4[C@H]3c3ccc(O)cc3)cc2)[C@@]12C(=O)Nc1ccc(I)cc12,0.371 (inactive),0.19,1.37 (inactive),-0.552 (inactive),0.777 (inactive),-1.37 (inactive),0.718,0.986 (inactive),1.1 (inactive),1.36,0.0077,0.205,-1.02,-1.75,-1.31,-1.7,1.24 (inactive),-0.81,-1.27,-0.685 (inactive)
C=C(CCCC)/C(=C/C[C@H](OC(=O)c1ccncc1)c1ccccc1OCCO)c1cnc2ccccc2c1,-0.244 (inactive),0.11,23.7 (active),4.64 (inactive),1.08 (inactive),1.02 (inactive),0.0376,-1.22 (inactive),-0.281 (inactive),-1.45,0.0262,0.091,0.0722,-3.3,-2.97,0.943,-0.424 (inactive),-0.716,-0.705,0.89 (inactive)
[N-]=[N+]=Nc1ccccc1[C@H]1OC(c2ccc(OCCCO)cc2)=N[C@@]1(CCS(=O)(=O)c1ccccc1)C(N)=O,0.613 (inactive),0.138,32 (active),28.1 (active),1.48 (inactive),2.16 (inactive),-0.0187,0.178 (inactive),0.067 (inactive),-0.909,0.0833,0.733,0.0844,-0.57,0.0418,-0.93,-0.235 (inactive),-1.07,0.296,0.985 (inactive)
CC1CC/C=C\[C@H]2OC34C=CCN(Cc5ccccc5)C(=O)[C@H]3N(CCCO)C(=O)[C@@H]4C2C(=O)O1 (stereo not given in full),0.144 (inactive),-0.147,0.329 (inactive),-0.093 (inactive),-0.316 (inactive),-0.254 (inactive),-0.102,1.66 (inactive),0.366 (inactive),3.18,-0.0905,0.324,-0.0453,-0.142,0.197,0.0693,0.237 (inactive),-0.0499,1.68,-0.433 (inactive)
COc1ccccc1CN1C(=O)c2ccccc2[C@@]2(Cc3ccccc3N(CC(C)C)C2=O)[C@@H]1c1ccc(CO)cc1,-0.12 (inactive),-0.827,0.226 (inactive),0.215 (inactive),0.297 (inactive),0.109 (inactive),0.0317,-0.0964 (inactive),0.11 (inactive),1.12,0.211,0.444,-0.385,-0.481,-0.0712,-0.204,0.211 (inactive),-0.887,-0.0409,-1.03 (inactive)
CC(C)N1C(=O)c2ccccc2[C@](C)(C(=O)NCCN2CCOCC2)[C@@H]1c1ccc(CO)cc1,-0.469 (inactive),0.0451,2.19 (inactive),0.0259 (inactive),0.914 (inactive),0.426 (inactive),-0.522,1.05 (inactive),0.627 (inactive),0.283,-0.291,-0.748,0.458,-1.69,0.0409,0.916,-0.537 (inactive),1,-0.0545,0.0569 (inactive)
CCCC=C(CCC)[C@@H](NC(=O)c1cccs1)c1ccc(C(F)(F)F)cc1,-0.938 (inactive),0.504,3.15 (inactive),-0.119 (inactive),1.36 (inactive),-1.39 (inactive),1.42,-4.56 (inactive),-3.52 (inactive),-2.77,-1.43,0.203,-0.809,-1.41,-4.35,1.34,-0.229 (inactive),-0.393,-1.71,1.73 (inactive)
COc1cc(Br)cc(C(O)C2C=CC3C(=O)N(C)C(=O)C3N2N2CCCCC2)c1OC (stereo not given),-1.8 (inactive),0.152,0.712 (inactive),1.27 (inactive),0.126 (inactive),1.17 (inactive),-1.45,0.524 (inactive),-3.5 (inactive),-0.637,-1.12,-0.456,-0.315,-1.68,-0.18,-1.05,-0.535 (inactive),0.672,-0.129,-0.318 (inactive)
CC1(C)[C@@H]2CC(C(O)C3C=CC4C(=O)N(c5ccccc5)C(=O)C4N3Nc3ccc([N+](=O)[O-])cc3)=C[C@H]1C2 (stereo not given in full),-1.03 (inactive),0.404,14.3 (active),2.98 (inactive),2.92 (inactive),1.56 (inactive),-0.539,-0.0932 (inactive),-1.02 (inactive),-2.02,-0.0923,-0.484,-0.0345,0.114,0.287,-1.41,-2.48 (inactive),0.428,-1.09,0.539 (inactive)
